Experiment [1] can be described thus: VALA_MIGHUV2_Bcatenin: VALA Sciences human Umbilical Vein Endothelial Cell Migration (MIGHUV) Assay, Nuclear Translocation of beta-Catenin after Recovery (AID 2284315). The method, boiled down:
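Nuclear beta-catenin imaged by immunofluorescence with Hoechst counterstain in fixed HUVEC, 24 h after scratch wounding and chemical addition. Six-point concentration-response in triplicate; activity scored as signal increase over 0.1% DMSO vehicle.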

Experiment [2] in a line: VALA_MIGHUV2_WoundArea: VALA Sciences human Umbilical Vein Endothelial Cell Migration (MIGHUV) Assay, Area of Scratch Wound after Recovery (AID 2284316). The method, boiled down: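 Wound-area endpoint read by fluorescence imaging of Hoechst-stained nuclei after a 24 h recovery period following scratch of HUVEC monolayers (9000 cells/well). Chemicals dosed within 30 min post-scratch, triplicate 6-point series, 0.1% DMSO vehicle; Cytochalasin D positive control.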

Experiment [3] in a line: VALA_MIGHUV1_ScratchOnly_CellCount: Viability Assessment in the VALA Sciences human Umbilical Vein Endothelial Cell Migration (MIGHUV) Assay, Scratch Wound Inhibited Recovery (AID 2284327). How it is done:
VALA_MIGHUV1_ScratchOnly is a cell-based, multiplexed assay that uses umbilical vein-derived endothelial cells (HUVEC). Measurements were taken 24 hours after chemical dosing in a 96-well plate.VALA_MIGHUV1_ScratchOnly_CellCount is the one of two assay components measured from the VALA_MIGHUV1_ScratchOnly assay. It is designed to make measurements of viability, a form of viability reporter, as detected with fluorescence intensity signals by HCS Fluorescent Imaging technology. Data from the assay component VALA_MIGHUV1_ScratchOnly_CellCount was analyzed at the endpoint, VALA_MIGHUV1_ScratchOnly_CellCount, in the positive analysis fitting direction relative to DMSO as the negative control and baseline of activity. Using a type of viability reporter, loss-of-signal activity can be used to understand viability. To generalize the intended target to other relatable targets, this assay endpoint is annotated to the cell cycle intended target family, where the subfamily is cell count.
Cells were seeded on 384-well microplates (day-0) at a density of 9000 cells per well for detection of wound area recovery or 4000 cells per well for detection of beta-catenin (CTNB) immunoreactivity and incubated in Endothelial Cell Growth Medium (CAI, San Diego; catalog 211-500). After 24 hours of culture, the HUVEC plates were scratched using a custom scratch head with the Bravo liquid handling system. […]

Experiment [4] in a line: VALA_TUBIPS_Agonist_CellCount: Viability Assessment in the VALA Sciences human iPS-derived Endothelial Tubule Formation (TUBIPS) Agonism Assay (AID 2284338).
Experiment [5] has as its system IYD (gene 389434). The experiment is described as follows: CCTE_GLTED_hIYD: CCTE's human Iodotyrosine Deiodinase (xIYD) Inhibition Assay, Great Lakes Toxicology and Ecology Division (GLTED) Lab (AID 2284317).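 Further: cell-free human IYD enzyme made in baculovirus insect cells; iodide freed from monoiodotyrosine measured by cerium arsenite color change at 420 nm.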 The method, boiled down:
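In the IYD assay, iodide released from MIT by insect-cell-expressed human enzyme was quantified after 3 h via Sandell-Kolthoff rate at 420 nm, with plate-wise normalization to MNT and solvent controls.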

For experiment [6], the system named is TTR (gene 7276). The experiment is described as follows: CCTE_GLTED_hTTR_0.5uM: CCTE's human Transthyretin (hTTR) Inhibition Assay, with 0.5uM TTR, Great Lakes Toxicology and Ecology Division (GLTED) Lab (AID 2284320; active means hit-call score of the fitted dose curve at least 0.9, where 1 is the maximum; inactive means score below 0.9). Here is the method: CCTE_GLTED_hTTR is a cell-free, single-readout assay designed to test the chemicals' ability to displace T4 from the human transthyretin (TTR) protein. TTR (at 0.125uM or 0.5uM) is incubated in presence of test chemical for 2 hours during which disrupting chemicals displace ANSA from the TTR protein. Results read fluorescence at 380 excitation and 475 emission.CCTE_GLTED_hTTR_0.5uM is the assay component measured from the CCTE_GLTED_hTTR assay. It is designed to make measurements of fluorescent polarization, using a form of binding reporter, as detected with Fluorescence signals by Fluorescence technology.Data from the assay component CCTE_GLTED_hTTR_0.5uM was analyzed at the assay endpoint CCTE_GLTED_hTTR_0.5uM in the positive analysis fitting direction relative to DMSO as the negative control and baseline of activity. Using a type of binding reporter, loss-of-signal activity can be used to understand a chemical's ability to displace T4 from transthyretin. To generalize the intended target to other relatable targets, this assay endpoint is annotated to the 'transporter' intended target family, where the subfamily is 'hormone carrier protein'.

A short description of experiment [7]: CCTE_Deisenroth_H295R-HTRF_384WELL_ESTRADIOL: CCTE's H295R-HTRF Assay Evaluation of Estradiol Concentration, Deisenroth Lab (AID 2284361; active means hit-call score of the fitted dose curve at least 0.9, where 1 is the maximum; inactive means score below 0.9). The following applies: actives raise or lower the signal. The method, boiled down: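 Estradiol secreted into medium by H295R adrenocortical cells, quantified by HTRF after 48 h dosing over a nine-point 0.001 - 100 uM final range; gain or loss versus DMSO. Parallel ATP-luminescence viability readout; n=5 experiments.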
In general terms: In TR-FRET formats the signal depends on donor and acceptor labels being close together.

Experiment [8] can be described thus: CCTE_Deisenroth_H295R-HTRF_384WELL_TESTOSTERONE: CCTE's H295R-HTRF Assay Evaluation of Testosterone Concentration, Deisenroth Lab (AID 2284373; active means hit-call score of the fitted dose curve at least 0.9, where 1 is the maximum; inactive means score below 0.9). Conditions: actives raise or lower the signal. The method, boiled down:
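Testosterone secreted into medium was quantified by direct HTRF immunoassay after a 48 h treatment of H295R adrenocortical cells (nine concentrations, 0.001–100 uM final). Gain or loss fitted relative to DMSO; CellTiter-Glo viability read on same plates.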

Consider six compounds from PubChem BioAssay (EPA / NIEHS).

Inconclusive results are not listed. Some structures have more than one record in an assay (separate samples or runs), and their calls can disagree. Activity calls are given as the source filed them. How the source made its calls, unless noted: active means hit-call score of the fitted dose curve at least 0.9, where 1 is the maximum; inconclusive means response in the unintended direction; inactive means score below 0.9.

As usually defined, the AC50 is the concentration giving half of the maximal activity seen. In the case of `CO[C@@H]1[C@H](OC(=O)NC(=O)CCl)CC[C@]2(CO2)[C@H]1[C@@]1(C)O[C@@H]1CC=C(C)C`, the AC50 was 1.29 nM (active) in experiment [1] and 168 nM (active) in experiment [4]. The compound was called inactive in experiment [2], in experiment [3] and in experiment [4].

Take `Clc1ccc(C(c2ccc(Cl)cc2)C(Cl)(Cl)Cl)cc1`: in experiment [5], the AC50 was 35200 nM (active).

With `CCNS(=O)(=O)C(F)(F)C(F)(F)C(F)(F)C(F)(F)C(F)(F)C(F)(F)C(F)(F)C(F)(F)F`, the concentration at half-maximal activity (AC50) in experiment [6] is 1540 nM (active).

Turning to `Oc1ccc2ccc3cccc4ccc1c2c34`, the outcome in experiment [4] was inactive.

Turning to `CC(C)(C)C(O)(CCc1ccc(Cl)cc1)Cn1cncn1` (configuration not stated), the compound was called inactive in experiment [7]. Further, the AC50 in experiment [8] is 2000 nM (active).

Regarding `O=[N+]([O-])c1ccc(Oc2ccc(Cl)cc2Cl)cc1`, the call in experiment [7] and in experiment [8] was inactive.
